Bioassay records from PubChem.
This is a sample that favours compounds with a hit; in the whole collection about 11% have one here.
Pf growth 48h: inhibits P. falciparum growth in the first generation, 48 h. P. falciparum luciferase growth in erythrocytes, 48 h. Potency, µM (highest dose often 28.7 µM), actives largely listed as inhibitors. hit rate 5.9% among 310,000
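Luminescence readout; reporter = integrated firefly luciferase in P. falciparum. RBC culture at 2% hematocrit, 0.1% parasitemia final, 37 C/5% CO2; decreased signal taken as growth inhibition.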
Pf growth 96h: P. falciparum growth inhibition at 96 hours. P. falciparum luciferase reporter growth, 96 h. Potency, µM (series often up to 28.7 µM), actives largely listed as inhibitors. hit rate 6.9% among 320,000
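Readout is luminescence from an integrated firefly luciferase in P. falciparum. Red cells, 2% hematocrit and 0.05% parasitemia final, were cultured with compound through two parasite generations (96 hours) at 37 C, 5% CO2.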
AMA1-RON2 inh: disrupts binding of P. falciparum AMA1 to RON2 | AlphaScreen AMA1-biotinylated RON2 peptide binding | Potency, µM (doses to about 58.2 µM), hits mostly inhibitors | hit rate 0.2% among 360,000 | AID 720542; also: nearly all actives have a fitted effect of over 45% in size
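AMA1 (3D7) with his tag at 25 nM final met compounds first, then biotinylated RON2 peptide at 25 nM; detection used donor plus acceptor beads, 10 µg/mL apiece, read by AlphaScreen after 30 min at room temperature.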
HCV inh: HCV inhibition; Potency, µM (titrated, usually from 41.8 µM), actives largely listed as inhibitors; AID 651820; hit rate 3.4% among 340,000; Huh7.5.1 HCVcc-Cre infection, luciferase reporter, 44 h
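Luciferase read-out (15 sec integration) after a 15 min room-temperature substrate step quantifies HCVcc-Cre infection. Cells, 1,000 per well, had compound added 4 h post-plating, then virus at ~0.5 moi, and were cultured 44 h.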
Of the large screens only hits and unclear results are named; the others gave an inactive call; ! = not confirmed by another sample. Calls follow the shape of the dose curve; as a rule, active = well fitted curve in the direction sought with a large enough effect; inconclusive = small, poorly fitted or top-dose-only effect, or another doubt; inactive = no such curve, though single readings can be large; an effect the other way counts as inactive or inconclusive.

C[N+]12CCC(CC1)C(C(O)(c1ccccc1)c1cccs1)C2 (centres undefined)	Pf growth 48h 12µM, Pf growth 96h 2.6µM
COc1ccc([N+](=O)[O-])cc1NS(=O)(=O)c1cccc(C(=O)O)c1	none
COc1ccc2c(c1)C(=NN)c1cc(OC)ccc1-2	Pf growth 48h inconclusive, HCV inh inconclusive
Cc1cc(NC(=O)NC(=O)c2ccccc2)no1	Pf growth 96h inconclusive
Clc1cccc(Cl)c1C[n+]1ccc2ccccc2c1	Pf growth 48h 2.1µM, HCV inh inconclusive
COC(=O)CNc1nc(Cl)nc(NC2CCCCC2)n1	Pf growth 96h 5.22µM
O=C(N[C@@H](Cc1ccccc1)C(=O)OCc1ccccc1)c1nc[nH]c1C(=O)NCc1ccccc1	Pf growth 96h inconclusive
CC1(C)CC(=O)CC(C)(C)N1OC(=O)c1ccncc1	Pf growth 96h inconclusive
CCOc1ccc(C(=O)OC2CCCN(C)C2)cc1 (centres undefined)	Pf growth 96h 10µM
CC1(C(=O)NC(=S)NNC(=O)c2ccncc2)CCCCC1	Pf growth 48h inconclusive, Pf growth 96h inconclusive
COc1ccc2nc(NC(=O)C3CCN(S(=O)(=O)c4cnc[nH]4)CC3)sc2c1	none
COc1ccc(OC)c(/C=N/NC(=O)c2cc3c(OC)cc(OC)cc3[nH]2)c1	Pf growth 48h inconclusive, Pf growth 96h inconclusive, HCV inh 25µM
COCCOC(=O)C1=C(C)NC(C)=C(C(=O)OC(C)C)C1c1cccc([N+](=O)[O-])c1 (centres undefined)	Pf growth 48h 9.3µM, Pf growth 96h 6.6µM!, HCV inh inconclusive
COC(=O)C1=C(C)NC(C)=C(C(=O)OC(C)(C)CN(C)CCC(c2ccccc2)c2ccccc2)C1c1cccc([N+](=O)[O-])c1 (centres undefined)	Pf growth 48h 1.5µM, Pf growth 96h 3µM (no result: AMA1-RON2 inh, HCV inh)
CN1/C(=C\C(=O)COC(=O)c2ccccc2O)C(C)(C)c2ccccc21	HCV inh inconclusive
CCCCNc1nc(-c2ccccc2)c(C(=O)OCC)cc1C#N	Pf growth 48h inconclusive, Pf growth 96h inconclusive, HCV inh inconclusive
Cc1c(C)n2c(SCC(=O)N3CCN(c4ccccc4)CC3)nnc2[nH]c1=O	Pf growth 48h 3.29µM, Pf growth 96h inconclusive
Cc1ccc(-c2csc(N=C(N)N)n2)cc1	Pf growth 48h inconclusive
CCN1CCN(C(=O)CNC(=O)c2nn(-c3ccc(OC)cc3)c(=O)c3ccccc23)CC1	Pf growth 96h 1.47µM
O=C(O)c1c(C(=O)O)c(-c2ccc(Cl)c(Cl)c2)n2c1CSC2	none
O=[N+]([O-])c1ccc2cn(C3OC(CO)C(O)C3O)nc2c1 (centres undefined)	none (no result: Pf growth 48h, Pf growth 96h, HCV inh)
Cc1cc(C)n(-c2ccc(Cl)c(C(=O)Nc3ccc(-c4nnc5n4CCCCC5)cc3)n2)n1	Pf growth 48h inconclusive, Pf growth 96h 8.3µM, HCV inh inconclusive
O=C1/C(=N\S(=O)(=O)c2cccs2)C([n+]2cccc(Cc3ccccc3)c2)=C([O-])c2ccccc21	Pf growth 48h 1.65µM, Pf growth 96h 0.738µM
C[N+]12CCC(CC1)C(=C(c1ccccc1)c1ccccc1)C2	Pf growth 48h 0.74µM, Pf growth 96h 0.59µM, HCV inh inconclusive
CCOC(=O)C1=CN(Cc2cccc(-c3cccnc3)c2)S(=O)(=O)N(C)C1C (centres undefined)	HCV inh inconclusive (no result: Pf growth 48h, Pf growth 96h)
Cc1c(C)n2c(SCC(=O)N3CCCCCC3)nnc2[nH]c1=O	Pf growth 96h inconclusive
CC(C(=O)Nc1nccs1)c1ccc([N+](=O)[O-])cc1 (centres undefined)	Pf growth 48h inconclusive
Cc1c(OCC(=O)NCCCN2CCCC2=O)ccc2c3c(c(=O)oc12)CCC3	Pf growth 96h inconclusive
O=C(Nc1ccc(S(=O)(=O)Nc2ccc(F)cc2)cc1)c1ccc(CN2CCOCC2)cc1	Pf growth 48h inconclusive, HCV inh 1µM
O=C(COC(=O)CNS(=O)(=O)c1ccc(Br)cc1Cl)NC1CCCC1	none
COCCCn1c(=NC(=O)c2ccccc2)c(C#N)cc2c(=O)n3cccc(C)c3nc21	Pf growth 48h 2.9µM, Pf growth 96h inconclusive, HCV inh inconclusive
Cc1nnc(SC(C)C(=O)Nc2ccc3c(c2)OCCO3)s1 (centres undefined)	Pf growth 96h 10µM
O=C(NCCN1CCOCC1)c1ccc2c(c1)N(Cc1cccc(F)c1)C(=O)c1ccccc1S2	Pf growth 48h inconclusive
COc1ccc(-n2nc(C(=O)NCC(=O)N3CC(C)CC(C)C3)c3ccccc3c2=O)c(OC)c1 (centres undefined)	Pf growth 48h 2.08µM
CC(C)c1ccccc1-n1c(SCC(=O)N2CCN(c3ccccc3)CC2)nnc1-c1cccnc1	Pf growth 48h inconclusive, Pf growth 96h 8.28µM
CCCN1CCN(C(=O)c2ccc(CS(=O)c3ccc(Br)cc3)o2)CC1 (centres undefined)	none (no result: Pf growth 48h, Pf growth 96h, HCV inh)
CS(=O)(=O)c1ccc2nc(NC(=O)Nc3ccc(Cl)cc3)sc2c1	Pf growth 48h inconclusive, Pf growth 96h 1.2µM
COc1cc(CNC(=O)Nc2nc(C(N)Cc3ccc(C(F)(F)F)cc3)cs2)cc(OC)c1OC (centres undefined)	none (no result: Pf growth 48h, Pf growth 96h, HCV inh)
CN1OC[C@@H]2COc3ccc4ccccc4c3[C@@H]21	Pf growth 48h 13µM
CC1=C(C(=O)Nc2ccc(CC(=O)NCc3ccccc3C)cc2)SCCO1	Pf growth 96h inconclusive
O=C(NC(NC(=O)c1ccccc1)C(=O)c1ccccc1)c1ccccc1	Pf growth 96h 2.3µM
Cc1cc(S(=O)(=O)Nc2ccc(C(=O)NCc3ccncc3)cc2)ccc1F	Pf growth 48h inconclusive
C[C@@]12C(=O)N(Cc3ccccc3)CC(=O)N1[C@H]1c3ccccc3OC[C@@H]1[C@@H]2c1ccccc1	Pf growth 48h inconclusive, Pf growth 96h inconclusive, HCV inh inconclusive
O=C(CSc1nnc(-c2ccncc2)n1Cc1ccco1)Nc1nc(-c2ccccc2)cs1	HCV inh 10µM (no result: Pf growth 48h)
CCOC(=O)C1CCN(C(=O)CSc2c3c(nc4ccccc24)CCC3)CC1	none
CN1C[C@H](C(=O)NC2(C)OC3(O)[C@@H]4CCCN4C(=O)[C@H](Cc4ccccc4)N3C2=O)CC2c3cccc4[nH]cc(c34)C[C@H]21 (some centres undefined)	none (no result: Pf growth 48h, Pf growth 96h)
COc1cc(OC)c(C(=O)OCC(=O)N(Cc2ccccc2)C(C)(C)C)cc1OC	Pf growth 96h inconclusive
CC(C)(C)c1ccc(COn2ccnc2)cc1	Pf growth 48h inconclusive, Pf growth 96h inconclusive
Cc1c(OC(C)C(=O)NCC(O)c2ccccc2)ccc2c3c(c(=O)oc12)CCCC3 (centres undefined)	Pf growth 48h 8.3µM, Pf growth 96h 4.1µM, HCV inh 25µM
CN(C)CCCN(C(=O)c1ccc(S(=O)(=O)N2CCc3ccccc32)cc1)c1nc2ccc(F)cc2s1	Pf growth 48h inconclusive, Pf growth 96h inconclusive
COc1ccccc1OCC(=O)/C=C1/N(C)c2ccccc2C1(C)C	Pf growth 48h inconclusive, Pf growth 96h inconclusive, HCV inh 10µM
CC1CC(NC(=O)c2c(O)nc3ccccn3c2=O)CC(C)(C)C1 (centres undefined)	none (no result: Pf growth 48h, Pf growth 96h)
COc1cc(SC)ccc1C(=O)Nc1ccc2ncccc2c1	HCV inh inconclusive
COc1ccc(C(CNC(=O)COc2cccc(C(F)(F)F)c2)N2CCCC2)cc1 (centres undefined)	Pf growth 48h 10µM, Pf growth 96h 12µM, HCV inh inconclusive
CCO[C@@H]1OC(C(=O)N2CCCCCCC2)=C[C@H](c2cn(C(C)=O)c3ccccc23)[C@H]1CCCO	Pf growth 48h inconclusive, Pf growth 96h 10µM
O=C(O)CCCCCNC(=O)Cn1nnc2ccccc2c1=O	none
O=C(Nc1c(-c2ccc3c(c2)OCO3)[nH][nH]c1=O)c1cccc(C(F)(F)F)c1	none (no result: Pf growth 48h, Pf growth 96h, HCV inh)
